PubChem BioAssay (NCATS)
Where “and” joins values, the source holds several entries; their conditions need not be identical. Equal entries are not always repeated. Records with an inconclusive call do not appear. Calls of active or inactive are those of the source. Unless noted, calls come from the whole dose curve; as a rule, active = well fitted curve in the direction sought with a large enough effect; inconclusive = small, poorly fitted or top-dose-only effect, or another doubt; inactive = no such curve, though single readings can be large; an effect the other way counts as inactive or inconclusive.

Experiments:
[1] = qHTS Assay for Identifying Gametocytocidal Compounds (AID 743244);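 note: % is set by controls: 0 for no effect and ±100 for the full control effect; actives lower the fluorescent signal which means gametocytes are killed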; details: P. falciparum 3D7 stage III-V gametocytes, alamarBlue, 72 h; max response: stronger effect = lower value
In short: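 In this qHTS viability screen, late-stage 3D7 gametocytes are incubated with compound for 72 h, then with alamarBlue for 24 h; reduced resorufin fluorescence marks killing.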

[2] = qHTS assay for measurement of the activity of small molecule inhibitors on Zika virus induced Caspase-3 activity in human iPSC derived neural progenitor cells (hNPCs) (AID 1224857); details: hNPCs ZIKV-induced caspase-3/7, Caspase-Glo luminescence, 6 h; series mostly up to 45.7 µM; note: % of control where 0% means no effect; nearly all actives have a fitted effect of over 65% in size
In short: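 In medium with heparin 2 ug/ml and cyclopamine 2 uM, hNPCs (350 cells/well) received compound for one hour and then Zika virus at 2 FFU/cell; caspase activity was measured by Caspase-Glo 3/7 luminescence 6 h post-infection.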

[3] = qHTS assay for measurement of the activity of small molecule inhibitors on Zika virus induced Caspase-3 activity in human astrocytoma cells (AID 1224859); details: SNB-19 ZIKV-induced caspase-3/7, luminescence, 6 h; series mostly up to 45.7 µM;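 note: plate controls were ZIKV-infected untreated cells for no effect and uninfected cells for full effect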
In short: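 A cell-based luminescent caspase-3/7 assay used SNB-19 cells infected with ZIKV (2 FFU/cell) for 6 h following 1 h compound pretreatment.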

[4] = P-glycoprotein substrates identified in KB-3-1 adenocarcinoma cell line, qHTS therapeutic library screen (AID 1346986); details: KB-3-1 parental cells viability, CellTiter-Glo, 72 h; series mostly up to 44.5 µM; note: nearly all actives have a fitted effect of over 60% in size
In short: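 In 1536-well format, 500 cells/well received pinned compound titrations and were incubated 72 h, 5% CO2. Viability was read by CellTiter-Glo; cytotoxic if AC50 < 10 uM and efficacy >50%.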

[5] = qHTS assay for small molecule agonists of the antioxidant response element (ARE) signaling pathway measured by Nrf2-dependant transcriptional activity (AID 720636; active = well fitted curve in the direction sought with a large enough effect in the repeat runs; an effect the other way counts as inactive or inconclusive;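 note: HepG2 cells with an ARE-driven luciferase reporter; % of control where 0% means no effect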); details: ARE-luc HepG2, Nrf2 luciferase reporter, 16 h; series mostly up to 92.4 µM
In short: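 Attachment 6 hr at 37 C, then compound versus DMSO vehicle for 16 hr in ARE-luc HepG2 cells (1% dialyzed FBS); luminescence recorded 30 min after ONE-Glo addition at room temperature.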

[6] = qHTS assay for small molecule antagonists of the retinoid-related orphan receptor gamma (ROR-gamma) signaling pathway - cell viability counter screen (AID 720652; active = well fitted curve in the direction sought with a large enough effect in the repeat runs; an effect the other way counts as inactive or inconclusive;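 note: CHO reporter cells with doxycycline-induced ROR-gamma expression; compound exposure lasted 16 hr before ATP read; % is set by controls: 0 for no effect and ±100 for the full control effect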); details: RORgamma reporter cell line viability counter screen; series mostly up to 92.2 µM
In short: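 Steps: seed CHO cells bearing TET-inducible ROR and ROR response element-luciferase; rest 5 hr at 37 C; add compound, then doxycycline; incubate 16 hr; add CellTiter-Glo and read luminescence as ATP-based viability.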

[7] = qHTS assay for small molecule agonists of the antioxidant response element (ARE) signaling pathway measured by Nrf2-dependant transcriptional activity - cell viability counter screen (AID 720653; active = well fitted curve in the direction sought with a large enough effect in the repeat runs; an effect the other way counts as inactive or inconclusive; note: % is set by controls: 0 for no effect and ±100 for the full control effect); details: ARE-bla HepG2 viability, CellTiter-Glo ATP luminescence, 16 h; max response: stronger effect = lower value
In short: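 ARE-bla HepG2 cells treated with compounds for 16 h at 37C; this counter screen measures viability as intracellular ATP by CellTiter-Glo luminescence after 30 min at room temperature.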

[8] = qHTS assay for cell viability of HEK293 cells (AID 743288); details: ATP luminescence (CellTiter-Glo), 18 h, stronger effect = lower value; note: % is set by controls: 0 for no effect and ±100 for the full control effect; nearly all actives have a fitted effect of over 50% in size
In short: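 Steps: plate 2,000 parental HEK293 cells per well; incubate ≥5 h, 37 C; add compounds in DMSO; incubate 18 h, 37 C; add CellTiter-Glo; wait 30 min at room temperature; read luminescence.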

[9] = qHTS assay for cell viability of the p53RE-bla HCT-116 cell line (AID 743292); details: p53RE-bla HCT-116 viability, ATP luminescence, 16 h; series mostly up to 95 µM; note: % is set by controls: 0 for no effect and ±100 for the full control effect; nearly all actives have a fitted effect of over 55% in size
In short: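 Compound-exposed HCT-116 (p53RE-bla) cells, 4,000 per well, were kept 16 h at 37 C following a 5 h preincubation. Cell number was estimated from total ATP by CellTiter-Glo luminescence read after 30 min at room temperature.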

[10] = P-glycoprotein substrates identified in KB-8-5-11 adenocarcinoma cell line, qHTS therapeutic library screen (AID 1346987); details: KB-8-5-11 (P-gp overexpressing) viability, CellTiter-Glo, 72 h; series mostly up to 44.5 µM; note: % is set by controls: 0 for no effect and ±100 for the full control effect; nearly all actives have a fitted effect of over 65% in size
In short: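 Luminescence from CellTiter-Glo, read 5 min after addition, quantified survival of KB-8-5-11 (P-gp-overexpressing) cells exposed to compounds for 72 h. AC50 was derived from concentration-response curves.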

[11] = target: T1, Hexokinase-4 (Homo sapiens) + Glucokinase regulatory protein (Homo sapiens) (UniProt P35557+Q14397); test: qHTS assay for inhibitors of recombinant human GCK-GKRP interaction: Diaphorase-coupled assay (AID 743205); details: G6PDH/diaphorase resorufin fluorescence; series mostly up to 57.5 µM
T1 sequence (P35557 whole entry, looked up): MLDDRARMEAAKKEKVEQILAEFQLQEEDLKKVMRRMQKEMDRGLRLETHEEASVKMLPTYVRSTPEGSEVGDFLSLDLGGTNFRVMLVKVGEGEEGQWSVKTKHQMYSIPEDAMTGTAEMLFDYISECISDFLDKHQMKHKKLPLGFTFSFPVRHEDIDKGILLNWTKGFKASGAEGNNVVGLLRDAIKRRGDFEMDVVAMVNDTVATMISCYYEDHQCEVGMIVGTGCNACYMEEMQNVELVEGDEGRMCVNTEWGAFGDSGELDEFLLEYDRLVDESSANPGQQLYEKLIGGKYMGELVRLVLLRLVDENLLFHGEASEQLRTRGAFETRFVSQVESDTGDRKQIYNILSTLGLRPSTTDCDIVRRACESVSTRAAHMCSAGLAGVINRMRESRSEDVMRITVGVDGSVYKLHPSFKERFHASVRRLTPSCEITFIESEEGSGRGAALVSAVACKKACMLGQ
T1 sequence (Q14397 whole entry, looked up): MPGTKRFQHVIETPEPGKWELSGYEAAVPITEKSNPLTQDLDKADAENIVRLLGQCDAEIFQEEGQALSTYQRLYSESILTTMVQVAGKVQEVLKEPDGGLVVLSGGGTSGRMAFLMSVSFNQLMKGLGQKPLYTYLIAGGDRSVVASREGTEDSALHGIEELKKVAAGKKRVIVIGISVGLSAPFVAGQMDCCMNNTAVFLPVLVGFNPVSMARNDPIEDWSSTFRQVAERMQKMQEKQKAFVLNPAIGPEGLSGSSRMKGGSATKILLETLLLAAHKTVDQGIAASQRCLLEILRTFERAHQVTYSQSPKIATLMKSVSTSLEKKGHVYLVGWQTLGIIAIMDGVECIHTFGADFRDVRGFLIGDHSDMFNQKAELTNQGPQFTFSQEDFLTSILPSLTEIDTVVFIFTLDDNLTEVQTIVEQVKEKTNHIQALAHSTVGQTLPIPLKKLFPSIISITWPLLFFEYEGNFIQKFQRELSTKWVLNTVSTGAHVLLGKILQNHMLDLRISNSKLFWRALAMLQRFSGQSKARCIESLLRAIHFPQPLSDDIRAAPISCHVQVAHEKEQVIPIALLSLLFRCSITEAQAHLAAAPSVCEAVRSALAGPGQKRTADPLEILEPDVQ
In short: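 Compounds pre-incubated 20 min with substrate, then 10 nM GST-GCK with 10 nM FLAG-GKRP added. GCK activity coupled via G6PDH and diaphorase to resorufin (5 mM glucose, 0.4 mM ATP, 0.15 mM NADP+, pH 7.6), read kinetically over 30 minutes at Ex 525/Em 590 nm.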

[12] = target: T1, Hexokinase-4 (Homo sapiens) + Glucokinase regulatory protein (Homo sapiens); test: qHTS assay for inhibitors of recombinant human GCK-GKRP interaction: ADP-Glo assay (AID 743206); details: ADP-Glo luminescence, 60 min, 0% = vehicle-only wells with enzyme present; series mostly up to 76.9 µM;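 note: plate controls were DMSO plus enzyme for no effect and no enzyme for full effect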
In short: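 Pin-transferred compounds meet a 15 nM GST-GCK/15 nM FLAG-GKRP/2 uM S6P mix (dispense concentrations). ATP is then added to 0.4 mM final with 5 mM glucose, and the reaction runs 60 min at room temperature. ADP is quantified luminescently.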

[13] = target: T1, Hexokinase-4 (Homo sapiens) + Glucokinase regulatory protein (Homo sapiens); test: qHTS assay for inhibitors of recombinant human GCK-GKRP interaction: HTRF assay (AID 743207); details: recombinant GCK-GKRP HTRF binding, 60 min, with sorbitol-6-phosphate; series mostly up to 57.5 µM;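 note: 0% = DMSO with GCK present and -100% = DMSO wells lacking GCK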
In short: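 HTRF binding of 5 nM GST-GCK and 5 nM FLAG-GKRP with 2 uM S6P in pH 7.1 Hepes buffer (MgCl2, KCl, DTT, Tween 20, BSA). Anti-FLAG XL665 and anti-GST donor added, 60 min at room temperature; 665/615 nm read, normalized to with- and without-GCK controls.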

[14] = target: Atrial natriuretic peptide receptor 1 (Homo sapiens) (UniProt P16066); test: Natriuretic polypeptide receptor (hNpr1) antagonism - Pilot screen (AID 1347049; calls by dose curve;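 note: agonist-evoked cGMP luminescence read 20 min after hNppA addition; % is set by controls: 0 for no effect and ±100 for the full control effect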); details: hNpr1 cells, antagonist mode cGMP read-out; series mostly up to 57.5 µM
Chain of Atrial natriuretic peptide receptor 1 (Homo sapiens) (P16066 whole entry, looked up): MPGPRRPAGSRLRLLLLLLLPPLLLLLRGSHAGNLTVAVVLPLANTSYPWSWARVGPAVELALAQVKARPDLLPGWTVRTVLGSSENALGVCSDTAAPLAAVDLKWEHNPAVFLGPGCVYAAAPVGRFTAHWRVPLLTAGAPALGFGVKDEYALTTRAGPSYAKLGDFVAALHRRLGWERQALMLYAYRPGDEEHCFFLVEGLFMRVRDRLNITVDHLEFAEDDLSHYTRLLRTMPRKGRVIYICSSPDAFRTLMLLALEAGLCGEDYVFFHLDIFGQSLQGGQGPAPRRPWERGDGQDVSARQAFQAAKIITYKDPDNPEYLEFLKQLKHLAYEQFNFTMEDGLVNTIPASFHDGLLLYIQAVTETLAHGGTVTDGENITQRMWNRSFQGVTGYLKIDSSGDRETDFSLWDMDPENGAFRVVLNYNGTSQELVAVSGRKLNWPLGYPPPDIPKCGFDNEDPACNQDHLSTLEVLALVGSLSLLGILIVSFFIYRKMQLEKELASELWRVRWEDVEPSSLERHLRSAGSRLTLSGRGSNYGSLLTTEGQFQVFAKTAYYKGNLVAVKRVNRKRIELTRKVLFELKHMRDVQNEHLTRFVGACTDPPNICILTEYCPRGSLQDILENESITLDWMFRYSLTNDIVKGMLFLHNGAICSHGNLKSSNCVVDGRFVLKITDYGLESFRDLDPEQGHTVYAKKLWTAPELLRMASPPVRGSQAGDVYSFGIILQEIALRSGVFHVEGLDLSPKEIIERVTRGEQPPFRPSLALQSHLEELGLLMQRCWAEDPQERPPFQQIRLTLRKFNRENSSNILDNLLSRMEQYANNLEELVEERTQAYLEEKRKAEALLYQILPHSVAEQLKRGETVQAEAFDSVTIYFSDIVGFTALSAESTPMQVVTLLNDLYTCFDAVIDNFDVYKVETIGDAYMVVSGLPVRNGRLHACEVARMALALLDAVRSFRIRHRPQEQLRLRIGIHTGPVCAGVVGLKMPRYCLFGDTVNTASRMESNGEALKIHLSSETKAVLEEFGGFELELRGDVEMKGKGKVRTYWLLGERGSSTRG
In short: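 cGMP-sensor HEK293/hNpr1 cells, 1500/well, plated overnight at 37C. 2% GloSensor reagent, 2 h RT. Compound (23 nL pin transfer) 30 min RT, baseline luminescence pre-read. 0.1 nM hNppA, 20 min RT, post-read.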

CCN1C(=O)c2ccccc2C1Nc1ccc(OCCN2CCCCC2)cc1 (stereo unspecified)
inactive: max response [1] -8.48% | Potency [2] | outcome [3] | Potency [4]

CCCCC(CC)COC(=O)c1ccccc1C(=O)O (stereo unspecified)
inactive: outcome [5] | outcome [6] | max response [7] 4.74% and -13.7% | max response [1] -17.7% | max response [8] -6.66% and 0.856% | Potency [9] | Potency [2] | outcome [3] | Potency [10]

O=C(c1ccccc1)c1ccccc1
inactive: outcome [5] | outcome [6] | max response [7] 6.09% and -10.7% | max response [1] -8.14% | max response [8] -5.39% and 4.23% | Potency [9] | Potency [2] | outcome [3] | Potency [10]

OCc1c[nH]c2ccccc12
inactive: outcome [5] | outcome [6] | max response [7] 3.93% | max response [8] 5.55% | Potency [9] | Potency [2] | outcome [3] | Potency [10]

Oc1ccc(CCNCCCCCCNCCc2ccccc2)cc1O
inactive: Potency [2] | outcome [3] | Potency [10]

C1=CC2C3C=CC(C3)C2C1 (stereo unspecified)
inactive: outcome [5] | outcome [6] | max response [7] -2.11% | max response [1] -11.9% | max response [8] -14.2% | Potency [9] | Potency [2] | outcome [3] | Potency [10]

C[N+](C)(C)CCO
inactive: outcome [11] | outcome [12] | outcome [13] | max response [1] 1.6% and 15% | Potency [2] | outcome [3] | Potency [10] | Potency [14]

CN1[C@@H]2CC[C@H]1CC(NC(=O)n1c(=O)[nH]c3ccccc31)C2 (stereo partly specified)
inactive: Potency [2] | outcome [3] | Potency [10]

CN1CCC(Nc2ncc3ncnc(Nc4ccc(F)c(Cl)c4)c3n2)CC1
inactive: Potency [2] | outcome [3] | Potency [10]
